# Where “and” joins values, the source holds several entries; their conditions need not be identical. Equal values may be shown once. Among all 360,000 compounds or so, about 3,000 (0.83%) were called active. For the sample, actives were picked, then their nearest neighbours and some compounds at random. Unmarked numbers belong to inactive results. Cut-off read from the data, not from the text of the source: active = inhibition above about 38%; inactive = the rest.
# Target: G-protein coupled receptor 183 (Homo sapiens) (UniProt P32249)
# Assay: EBI2 receptor antagonists, beta-arrestin recruitment, primary screen, cell-based, luminescence, 7a,25-OHC stimulation, uHTS (AID 651636);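 note: enzyme fragment complementation signal reports receptor beta-arrestin coupling in cells; 0% = agonist plus DMSO wells and 100% = wells without agonist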
# Details: 7a,25-OHC stimulated, at 5 µM, stronger effect = higher value
# G-protein coupled receptor 183 (Homo sapiens), sequence (P32249 whole entry, looked up, the tested form may be a part): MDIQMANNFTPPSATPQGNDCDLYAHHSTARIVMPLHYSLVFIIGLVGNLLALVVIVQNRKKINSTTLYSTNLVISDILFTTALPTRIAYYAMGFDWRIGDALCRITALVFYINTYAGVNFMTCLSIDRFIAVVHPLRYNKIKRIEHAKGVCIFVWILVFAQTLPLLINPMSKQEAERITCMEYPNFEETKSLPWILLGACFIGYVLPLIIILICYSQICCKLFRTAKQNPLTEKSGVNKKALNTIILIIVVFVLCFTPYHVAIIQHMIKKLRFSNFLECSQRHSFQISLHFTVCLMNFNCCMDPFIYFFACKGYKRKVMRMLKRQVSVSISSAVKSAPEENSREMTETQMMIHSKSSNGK
row,Compound,inhibition
1,COC1=CC(=O)OC(C)(c2ccccc2)C1 (centres undefined),-4.31%
2,COc1ccc(/C=C/C(=O)NC(=S)N2CCCC(C(N)=O)C2)cc1 (centres undefined),-8.77%
3,O=S(=O)(c1ccc(Sc2nnc3ccccn23)nc1)N1CCOCC1,-9.4%
4,CCC(C(=O)OC)n1cnc2c(oc3ccccc32)c1=O (centres undefined),3.69%
5,CCNC(=S)N1CCC(c2nc3cc(C)c(C)cc3[nH]2)CC1,-8.84%
6,CC1CCCCC1NC(=O)/C(C#N)=C/C=C/c1ccccc1[N+](=O)[O-] (centres undefined),8.62%
7,O=C(NCN1CCN(CCO)CC1)c1cnccn1,-9.7%
8,COc1ccc(NC(=O)C[C@H]2C(=O)N(CCc3ccccc3)C[C@@H]2C)cc1,2.26%
9,COC(=O)C1CCN(C(=O)NC2CC(=O)N(c3ccc4c(c3)OCCO4)C2)CC1 (centres undefined),8.78%
10,CCN(CC(=O)NCc1cccs1)C(=O)c1ccccc1F,0.894%
11,CC[C@]1(C(=O)OC)[C@H]2C(=O)N(Cc3ccccc3)C(=O)[C@H]2[C@H]2CN=C(SCc3ccc(Cl)cc3)N21,19.5%
12,Cc1sc(NC(=O)C2C3CCC(O3)C2C(=O)O)c(C(=O)OC(C)C)c1-c1ccc(Cl)cc1 (centres undefined),2.12%
13,COc1ccc(OC)c(/C=C/C(=O)c2ccc3c(c2)OCO3)c1,8.22%
14,COc1ccc(OC)c(C(=O)c2coc3ccc(O)c(CN4CCOCC4)c23)c1,37% (active)
15,COc1cccc(-c2ccc3c(c2)N(Cc2ccccc2OC)C(=O)C(C)S3)c1 (centres undefined),27.4%
16,CC(C)(C)C(=O)Nc1cccc(-c2ccc[nH]2)n1,-1.86%
17,Cc1cccc2cc3c(N)c(C(=O)N4CCCc5ccccc54)sc3nc12,76.1% (active)
18,COc1ccccc1CCNC(=O)C1CCN(C(=O)/C=C/c2ccccc2)CC1,86.2% (active)
19,C/C(Cl)=C\Cn1c(Nc2cccc(C)c2)nc2c1c(=O)n(C)c(=O)n2C,22.8%
20,O=C(/C=C/c1cccc([N+](=O)[O-])c1)OCC(=O)N1CCOCC1,1.92%
21,COc1ccc(C2Nc3ccccc3C(=O)N2c2ccc(Cl)cc2)cc1Cn1cc([N+](=O)[O-])cn1 (centres undefined),4.76%
22,CSc1nnc(CNC(=O)c2ccccc2)n1-c1ccc(F)cc1,-8.06%

row,Compound,inhibition
1,CC(=O)NC1=NN(C(C)=O)C(C)(CCS(=O)(=O)c2ccc(Cl)c(Cl)c2)S1 (centres undefined),-4.01%
2,CC1(Cc2ccccc2C#N)C(=O)Nc2ccc(-c3ccc4[nH]ccc4c3)cc21 (centres undefined),47.3% (active)
3,CC(=O)/C(=N\Nc1ccc(Cl)cc1Cl)Sc1cccc2cccnc12,63.7% (active)
4,CCCS(=O)(=O)NC(=O)C1(C)CCCN(C(=O)c2cc(C)on2)C1 (centres undefined),-3.5%
5,O=C(Cc1ccccn1)c1ccc(O)cc1O,9.45%
6,COC(=O)c1ccc(NC(=O)CSc2nnc(Cc3cccn3C)n2-c2ccc(F)cc2)cc1,-2.09%
7,O=C1C=C(c2cccc(Cl)c2)C[C@@H](c2ccc(F)cc2)C1,22.1%
8,COc1ccc([C@H]2CC(=O)C=C(/C=C/c3ccccc3)C2)cc1,34.9%
9,CCCCC[C@H](C)N1C[C@@H](COCc2ccccc2)Oc2cc(N3CC[C@@H](N(C)C)C3)ccc2S1(=O)=O,1.65%
10,O=C(c1cc(=O)c2ccccc2o1)N1CCN(c2ccccc2)CC1,48.1% (active)
11,COc1ccc(-n2cc(-c3ccccc3)c3c(=S)nc[nH]c32)cc1,14.3%
12,CCN(CCCNC(=O)CSc1cc(=O)n(C)c2cc(Cl)ccc12)Cc1ccccc1,8.14%
13,O=C(c1ccc(-n2cnnn2)cc1)N1CCN(C(c2ccccc2)c2ccccc2)CC1,79% (active)
14,Cc1[nH]c(=O)c(C(=O)/C=C/c2ccccc2)c2c1CCCC2,-9.45%
15,Cc1ccccc1N1CC(C(=O)Nc2ccc(S(=O)(=O)N3CCCC3)cc2)CC1=O (centres undefined),7.48%
16,O=C(NCCN1CCOC1=O)C1CCC(=O)N(CCc2ccc(Cl)cc2)C1 (centres undefined),5.95%
17,CN(C)C(=O)c1cccc(-c2cnc3sc(NCc4ccc5c(c4)OCO5)nn23)c1,-1.54%
18,CCC(c1nnc(SCC(=O)NNC(=O)c2ccccc2)n1Cc1ccccc1)N(C)C (centres undefined),72.7% (active)
19,O=C1NC(Cc2ccccc2)c2nc3ccc(Br)cc3c(=O)n2-c2cc3ccccc3cc21 (centres undefined),37.7%
20,Cc1cccc(N=C2NC(=O)/C(=C/c3cn(C)c4ccccc34)S2)c1,45% (active)
21,CC(C)C(=O)N1CCN(CCN=CC2=C(O)CC(c3ccco3)CC2=O)CC1 (centres undefined),-2.69% and -8.63%
22,COC(=O)c1ccc(CN(c2ccccc2OC)S(=O)(=O)c2cccs2)o1,7.2%
